Active and inactive are the calls of the source. Unless noted, how the calls were made is not given here.

In assay [1] the test system is XIP peptide (Xip251-270) binding. The assay can be described thus: XIP fragment 251-270 binding compounds – biochemical, small-molecule microarray, fluorescence 635/667 nm, 0.1 µg/mL protein, primary screen (AID 1182). The conditions noted are these: fluorescent protein binding, 635 nm, higher = more signal, called active from +8 up or from −8 down.
Assay [2] relates to XIP peptide (Xip251-270). The assay can be described thus: compounds binding XIP fragment 251-270 – biochemical, small-molecule microarray, fluorescence 635/667 nm, 0.5 µg/mL protein, primary screen (AID 1183). The conditions noted are these: fluorescence 635 nm, higher = more signal.
Assay [3] is described as follows: blood-stage malaria parasite viability loss – strain 3D7, DAPI fluorescence, 100 nL, primary screen (AID 1184).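 Further: parasites grown inside human red blood cells in medium with human serum.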 The conditions noted are these: P. falciparum 3D7 growth, 3 d, higher = more signal.
For assay [4], the target named is Homeobox protein Hox-A13 (Mus musculus) (UniProt Q62424). The assay can be described thus: disruptors of Hoxa13 oligonucleotide interaction – biochemical, fluorescence polarization, labeled oligonucleotide, primary screen (AID 1185). The conditions noted are these: Hoxa13:DNA binding, 15 min, higher = more signal, called active from +8 up or from −8 down. Background: In fluorescence polarisation assays a small probe gives low polarisation when free and higher when bound to something large.

Assay [5] in a line: blockers of DNA damage checkpoint Chk1 activation – imaging, HeLa, hydroxyurea, phospho-Chk1 antibody, percent positive cells, primary screen (AID 1186). Particulars: hydroxyurea-induced phospho-Chk1 immunofluorescence imaging, higher = more signal.
A short description of assay [6]: blockers of DNA damage checkpoint Chk1 activation – imaging, HeLa, hydroxyurea, phospho-Chk1 nuclear intensity, primary screen (AID 1187). The conditions noted are these: hydroxyurea-induced phospho-Chk1 immunofluorescence imaging, higher = more signal.

Sequence of Homeobox protein Hox-A13 (Mus musculus) (Q62424 whole entry, looked up): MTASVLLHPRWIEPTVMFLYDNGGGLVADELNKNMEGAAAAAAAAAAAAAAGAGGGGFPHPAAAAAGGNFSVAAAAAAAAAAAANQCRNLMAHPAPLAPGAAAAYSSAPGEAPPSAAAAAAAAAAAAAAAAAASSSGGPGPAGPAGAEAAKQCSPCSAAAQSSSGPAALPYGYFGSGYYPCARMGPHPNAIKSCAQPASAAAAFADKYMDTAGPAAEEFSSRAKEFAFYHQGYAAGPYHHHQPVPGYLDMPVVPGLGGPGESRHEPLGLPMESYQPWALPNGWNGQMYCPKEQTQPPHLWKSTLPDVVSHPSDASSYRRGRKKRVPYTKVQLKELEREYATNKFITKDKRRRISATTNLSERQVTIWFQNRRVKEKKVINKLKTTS

As for `C=CCOC(=O)[C@H]1[C@@H]2C(=O)O[C@@H](c3ccccc3)[C@@H](c3ccccc3)N2[C@@H](c2ccc(OCCOC(=O)[C@@H]3C[C@@H]4C(=O)N[C@@H](Cc5ccccc5)C(=O)N4[C@@H]3c3ccc(O)cc3)cc2)[C@]12C(=O)Nc1ccccc12`, the composite z-score in assay [1] was 0.819 (inactive); in assay [2], 0.743. The z-score is -1.83 in assay [3], 1.86 (inactive) in assay [4], -0.287 (inactive) in assay [5] and -0.584 (inactive) in assay [6].
Take `COCCOC(=O)N1C(=O)[C@@]2(c3cc(C#CC4(O)CCCCCC4)ccc31)[C@H](c1ccc(OCCO)cc1)N1[C@H](c3ccccc3)[C@H](c3ccccc3)OC(=O)[C@H]1[C@@H]2C(N)=O`: the composite z-score in assay [1] was 0.539 (inactive); in assay [2], 0.849. The z-score in assay [3] was -2.02; in assay [4], -1.87 (inactive); in assay [5], -0.0641 (inactive); in assay [6], -0.215 (inactive).
In the case of `C[C@H]1NC(=O)C([C@@H](C)OCc2ccccc2)NC(=O)[C@@]23C(=O)N[C@@H](Cc4ccccc4)C2[C@H](C)[C@@]2(C)O[C@H]2C3/C=C/C/C=C\CNC1=O` (stereo not given in full), the composite z-score was -0.113 (inactive) in assay [1] and -0.417 in assay [2]. In addition, the z-score was -2.93 in assay [3], -6.74 (inactive) in assay [4], 0.314 (inactive) in assay [5] and 0.451 (inactive) in assay [6].
For `CCCCN1CC=CC23O[C@@H]4C=CCOC(=O)[C@@H]4[C@H]2C(=O)N(CCO)[C@@H]3C1=O` (stereo not given in full), the figures for the composite z-score in assay [1] and in assay [2] were 0.64 (inactive) and -0.964, respectively. Besides, the z-score in assay [3] was 1.12; in assay [4] it was -3.84 (inactive); in assay [5] it was -0.338 (inactive); in assay [6], -0.424 (inactive).
Turning to `C=CCN1C(=O)[C@]2(O[C@H](CCn3cc([C@H](O)c4ccccc4)nn3)[C@@H]([Si](C)(C)c3ccc(OC)cc3)[C@@H]2C)c2cc(N3C(=O)c4cccc5cccc3c45)ccc21`, the figures for the composite z-score in assay [1] and in assay [2] were 0.767 (inactive) and 0.312, respectively. The z-score in assay [3] was -2.75; in assay [4] it was -3.64 (inactive); in assay [5] it was -0.65 (inactive); in assay [6], -0.164 (inactive).
`CC(c1ccccc1)C(O)C1C=CC2C(=O)N(c3ccccc3)C(=O)C2N1Nc1ccc(C#N)cc1` (stereo not given): the composite z-score in assay [1] is 0.235 (inactive); in assay [2], 0.784. Moreover, the z-score in assay [3] is 0.526; in assay [4], -1.21 (inactive); in assay [5], -0.325 (inactive); in assay [6], 0.313 (inactive).
Turning to `CC1CC/C=C\[C@H]2OC34C=CCN(c5ccc(Cl)cc5)C(=O)[C@H]3N(CCCO)C(=O)[C@]4(C)C2C(=O)O1` (stereo not given in full), the composite z-score in assay [1] was 0.412 (inactive); in assay [2], 0.861. Further, the z-score was 0.4 in assay [3], -4.75 (inactive) in assay [4], -0.226 (inactive) in assay [5] and 0.117 (inactive) in assay [6].
Take `CCCC[C@@H]1C[C@H]1[C@@H](NC(=O)Cc1ccccc1)c1ccc(Cl)cc1`: the composite z-score in assay [1] was 0.155 (inactive); in assay [2], 0.503. The z-score in assay [3] is -0.0042; in assay [4], -2.08 (inactive); in assay [5] it was -0.114 (inactive); in assay [6] it was -0.588 (inactive).
For the compound `COC(=O)Cn1c(C(=O)N(C)C)cc2c1C[C@H]1CN(C(=O)c3ccccc3)[C@@](Cc3ccc(OC)cc3)(C(=O)OC)[C@@H]21`, the composite z-score was 1.28 (inactive) in assay [1] and 0.59 in assay [2]. The z-score is -1.62 in assay [3], -5.22 (inactive) in assay [4], 0.0109 (inactive) in assay [5] and 0.295 (inactive) in assay [6].
In the case of `CCN(CC)c1ccc(N2CC=CC34O[C@@H]5C=CCOC(=O)[C@@H]5[C@H]3C(=O)N(CCO)[C@@H]4C2=O)cc1` (stereo not given in full), the composite z-score was -0.228 (inactive) in assay [1] and -1.29 in assay [2]. The z-score is 0.738 in assay [3], -4.9 (inactive) in assay [4], -0.52 (inactive) in assay [5] and -0.456 (inactive) in assay [6].
As for `C=C(/C(=C/C[C@H](OC(=O)c1ccncc1)c1ccccc1OCCO)c1cc(C(=O)OC)ccc1OC)C(C)C`, the composite z-score in assay [1] was -0.0121 (inactive); in assay [2], 0.605. Further, the z-score in assay [3] is -2.85; in assay [4], -4.77 (inactive); in assay [5], -0.529 (inactive); in assay [6] it was -0.789 (inactive).
Turning to `C=CCOC(=O)[C@H]1[C@@H]2C(=O)O[C@@H](c3ccccc3)[C@@H](c3ccccc3)N2[C@@H](c2ccc(OCCOC(=O)[C@@H]3C[C@@H]4C(=O)N[C@@H](CC(C)C)C(=O)N4[C@@H]3c3ccc(O)cc3)cc2)[C@]12C(=O)Nc1ccc(I)cc12`, the composite z-score in assay [1] is 1.47 (inactive); in assay [2], 0.788. The z-score in assay [3] is -1.79; in assay [4] it was 0.999 (inactive); in assay [5] it was -0.654 (inactive); in assay [6], 0.112 (inactive).
`N#Cc1ccc(C(O)C2C=CC3C(=O)NC(=O)C3N2Nc2ccccn2)cc1` (stereo not given): the composite z-score is -0.108 (inactive) in assay [1] and 0.669 in assay [2]. For the same compound, the z-score in assay [3] was -0.557; in assay [4], -1.11 (inactive); in assay [5], -0.0275 (inactive); in assay [6], 0.114 (inactive).
On to `CCOC(=O)C1=CC[C@@H](c2ccccc2)N(S(=O)(=O)C[Si](C)(C)C)[C@H]1c1ccccc1`, for which the figures for the composite z-score in assay [1] and in assay [2] were 0.127 (inactive) and 0.704, respectively. In addition, the z-score in assay [3] was -1.86; in assay [4], -1.35 (inactive); in assay [5], 0.587 (inactive); in assay [6] it was 0.496 (inactive).
Turning to `CCCC[C@H]1OB(O)C[C@H]2C1=C(COC)C[C@H]1C(=O)C=CC(=O)[C@H]12`, the composite z-score in assay [1] is 0.473 (inactive); in assay [2], 0.407. Further, the z-score was -1.09 in assay [3], -6.74 (inactive) in assay [4], -0.591 (inactive) in assay [5] and -0.434 (inactive) in assay [6].

The values above are taken from PubChem BioAssay.
